# Laboratory results taken from the supplement of paper PMC10105736.
# Values without a mark were called inactive.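 Rule for the calls: active = MAPPIT score above the 99th percentile of random reference set scores in the same batch; inactive = at or below it.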
# How the values were obtained:
# Test in all cases: MAPPIT interaction score (arbitrary units); higher = stronger binary interaction signal, active = hit call of the paper
# [1] = target: spir; details: pair source set: RRS
# [2] = target: sip2; details: MAPPIT configuration: N-N; pair source set: Curagen_low_conf
# [3] = target: sqd; details: MAPPIT configuration: N-C; pair source set: Lit-BM-16
# [4] = target: yip2; details: MAPPIT configuration: N-N; pair source set: Curagen_high_conf
# [5] = target: sw; details: pair source set: Lit-BM-16
# [6] = target: tup; details: MAPPIT configuration: N-N; pair source set: Curagen_low_conf
# [7] = target: saturn; details: MAPPIT configuration: N-C; pair source set: screen_4
# [8] = target: up; details: MAPPIT configuration: N-N; pair source set: RRS
# 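Note: HEK293T cells with Epo stimulation, STAT-responsive firefly luciferase reporter, fold induction versus unstimulated cells divided by the larger fold induction of two negative controls lacking either bait or prey.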
binder,measurement,setting,value
Acp1 (protein) MKFAVAVIFTLALAMGVQSSVIPLLSQVAGHGLSYTAVSGPAVVASPWAVPAAHWPAAVNVASWPPAAIHAAAPAVLAAPAPAVVAAHAPSVVVAPVAHSGVYTAQTRGAIHTAPLAGHIQSVASINAAPAPGTL,MAPPIT interaction score,[1]; MAPPIT configuration: N-C,0.0271
same,MAPPIT interaction score,[1]; MAPPIT configuration: N-N,0.686
Mabi (protein) MEHHQIYRHKKFDMGRKIEKCDLQLKEELISRSGTPCTSRSPFDAANQSVSLGFSDQDADFPPLPKRRRLGSSSSSVSYQSASPIITEAIQDIFKYHVNMVRKFPKKERSPKDQERRNKNTIACRMSRRKKKFDDLQIEQQYKECSDEHLKIAEQSLRARVYLNHLKQLVKQEDHPLVSSRRVPEENTKSNFSIDYLIGGIKQEHA,MAPPIT interaction score,[2],0.378
Hrb27C (protein) MEEDERGKLFVGGLSWETTQENLSRYFCRFGDIIDCVVMKNNESGRSRGFGFVTFADPTNVNHVLQNGPHTLDGRTIDPKPCNPRTLQKPKKGGGYKVFLGGLPSNVTETDLRTFFNRYGKVTEVVIMYDQEKKKSRGFGFLSFEEESSVEHVTNERYINLNGKQVEIKKAEPRDGSGGQNSNNSTVGGAYGKLGNECSHWGPHHAPINMMQGQNGQMGGPPLNMPIGAPNMMPGYQGWGTSPQQQQYGYGNSGPGSYQGWGAPPGPQGPPPQWSNYAGPQQTQGYGGYDMYNSTSTGAPSGPSGGGSWNSWNMPPNSAGPTGAPGAGAGTATDMYSRAQAWATGGPSTTGPVGGMPRTGPGNSASKSGSEYDYGGYGSGYDYDYSNYVKQEGASNYGAGPRSAYGNDSSTQPPYATSQAV,MAPPIT interaction score,[3],2.4
swa (protein) MSLQDESFPTDELFDQLNNLSSSGARNTWFAEHHKPAVFERDTAPFLEICYADPDFDADGDVANKSAKTCVSDPVGRDQEDEDDYDEDVDGDDHKLGCEKAPLGSGRSSKAVSYQDIHSAYTKRRFQHVTSKVGQYIAEIQAQDQKRRNVKFAGFQRVNSMPESLTPTLQQVYVHDGDFKVDKNCQTHSNSDSNYNSNSNNSSSSFDRLLAENESLQQKINSLRVEAKRLQGFNEYVQERLDRKTDDFVKMKCNFETLRTELSECQQKLRRQQDNSQHHFMYHIRSATSAKATQTDFLVDTIPASGNVLVTPHPLGDLTYNSSKGSIELALLSVAPSARVAQNPVQVQRAIHPQSLDFSSVSTEADGSGSGEHRVETSSRALVRRTPAPNNSETSQPSSNDSAIEVEAHEEERPSSRRQWEQQGELISPRQWGQHEGMYYFDKRNNRVIEVMGFNISQGRNQSHDTIHNQSINDSQTRLLVHSMSMSHLEAHDHFRSKRTTLGSRMLRFLGPCVRCRNGDPLNRSNVTYKDGLPAMPEEEFVDQRNQR,MAPPIT interaction score,[4],1.92
DCTN1-p150 (protein) MSEKNLKVGARVELTGKDLLGTVAYVGMTSFAVGKWVGVVLDEPKGKNSGSIKGQQYFQCDENCGMFVRPTQLRLLEAAPGSRRSIEDVSGATPTAAQPTKARLSSSRTSLSSSRQSLLGSRTQLTTSLSERTASSSSIGPRKSLAPQNSKDKESPSTSLAEGAPAASGGNGAASHASSKRASFVETGFLEILKPQFTPSQPLRSPSFTMPSNSGAEDKVALLEAQKTSAELQAQLADLTEKLETLKQRRNEDKERLREFDKMKIQFEQLQEFRTKIMGAQASLQKELLRAKQEAKDAIEAKEQHAQEMADLADNVEMITLDKEMAEEKADTLQLELESSKERIEELEVDLELLRSEMQNKAESAIGNISGGGDSPGLSTYEFKQLEQQNIRLKETLVRLRDLSAHDKHDIQKLSKELEMKRSEVTELERTKEKLSAKIDELEAIVADLQEQVDAALGAEEMVEQLAEKKMELEDKVKLLEEEIAQLEALEEVHEQLVESNHELELDLREELDLANGAKKEVLRERDAAIETIYDRDQTIVKFRELVQKLNDQLTELRDRNSSNEKESLQDPSLKMVTETIDYKQMFAESKAYTRAIDVQLRQIELSQANEHVQMLTAFMPESFMSRGGDHDSILVILLISRIVFKCDIVVSQTRERFPPVDAITREAVTQGHAVQQYAFKCRLLHYVHSLQCALHQILYGLNSCQPDTLLRAGSSLPEMVAQEKIVDGIIELLKSNQLDENSTTDNIEKCVAFFNAMNSVLLAGEQLLNEIQMIRDCVASLGAACESILSDTAIAKVIIQEAGATSDSVLLIQFLNENMESVRQQVKLIKRRLPSDQHVIKSGLSQHKVEAMRGLAQNISRIMSAMHQATKQSLAAIVSTIESDNAAEHTLPQEKYWALLTASCERIYEQDDRGPTQNFKTLLAQANSDLQLIAQHLLDKEYDIISAANNASNQQKSGAHSTPITQRAQLIKKQLEQKNVLAATLENREADVKQLKVAAKMKQNELSEMQIRKDLAEKKLSVLQNEYEHAVDKWKQKYEETSLQLQLKEKEFEETMDHLQSDIDALESEKSDLRDKLKLNSTTGKVQPGSESHSPHNISLSGNTSTAPGISNVSYSAPAGTAPVVAEEVELLKNAFNQERNQRLRLQAQDMRAKLSQFEPLHVPQPQDQRITALESELTRMKHAWVLSLLQVRSQDSVNSGTRIDAVALQRRNQPVPLKGEISSKASQLASDILTEYLQRKPHRATHGQFASFPTVDVKRVLQI,MAPPIT interaction score,[5]; MAPPIT configuration: N-C,0.412
same,MAPPIT interaction score,[5]; MAPPIT configuration: N-N,-0.153
Fcp3C (protein) MDGAKAEVFSVSVDTKMGAFKNSLLLLTLLLAIHLEASKIVYKKPLYGNSNIIKDKRIKTKPVKLETSTMSSTGVASSSTTAEEDWPTAVEFVIMTTPASELEASTETIGNNGTTETTVGEAPIIGSSEGSTRSMEPTTASPLMSTNPSSSSSLVSTIPLPPTAGLPVQDNQPVPCTCGVFLSSQIPNGLPTKPLIHQELDHMFPCNAIGRKQCQTKCLETIVQHLPNSANIVCSALGHDCHKERAYLFIKNCHNQWVNTNLQAGREYCCRSGVPYRCPLMG,MAPPIT interaction score,[6],-0.265
ORMDL (protein) MTSIAGGHGEANPNSSWLSARGFWLAYLLGLLSVHLLFLSVPFVSIPWAWTATNLLHNAAHLYFLHVIKGAPWLSTENDPSRRWTHWEQIDDGVQMTTTRKFLTAVPIVLFLLTCLYTRNNTEHFIPNFISLVVVTLPKLPQFHGVRLFNINKY,MAPPIT interaction score,[7],0.115
Pgd (protein) MSGQADIALIGLAVMGQNLILNMDEKGFVVCAYNRTVAKVKEFLANEAKDTKVIGADSLEDMVSKLKSPRKVMLLVKAGSAVDDFIQQLVPLLSAGDVIIDGGNSEYQDTSRRCDELAKLGLLFVGSGVSGGEEGARHGPSLMPGGHEAAWPLIQPIFQAICAKADGEPCCEWVGDGGAGHFVKMVHNGIEYGDMQLICEAYHIMKSLGLSADQMADEFGKWNSAELDSFLIEITRDILKYKDGKGYLLERIRDTAGQKGTGKWTAIAALQYGVPVTLIGEAVFSRCLSALKDERVQASSVLKGPSTKAQVANLTKFLDDIKHALYCAKIVSYAQGFMLMREAARENKWRLNYGGIALMWRGGCIIRSVFLGNIKDAYTSQPELSNLLLDDFFKKAIERGQDSWREVVANAFRWGIPVPALSTALSFYDGYRTAKLPANLLQAQRDYFGAHTYELLGQEGQFHHTNWTGTGGNVSASTYQA,MAPPIT interaction score,[8],0.146
